Screening results from PubChem.
VP16 counter – Gal4-VP16 reporter inhibition counter-screen | Drosophila S2 Gal4-VP16 UAS-luciferase, luminescence, 20 h | Potency, µM (series often up to 53.6 µM), for inactives: at the highest dose activity, negative = inhibition, actives largely listed as inhibitors | 310,000 tested, 3.5% active | AID 2546;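 also: Gal4-VP16 expression switched on by copper sulfate through the metallothionein promoter; % is scaled to controls: 0 for no effect and ±100 for the full control effect; nearly all actives have a fitted effect of over 50% in size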
S2 tox – cell viability loss in ATXN counter-screen. 400,000 tested, 0.49% active. S2 cells (HEK-293 line with an ATXN2-luciferase reporter) viability, CellTiter-Fluor protease fluorescence, 24 h. AID 651635. Potency, µM (doses to about 56.7 µM), hits mostly cytotoxic; also: nearly all actives have a fitted effect of over 40% in size
HepG2 viability – kills HepG2 cells in TGF-b inhibitor counter-screen | AID 588856 | HepG2 CAGA-GFP viability, ATP luminescence, 18 h | 410,000 tested, 0.76% active | Potency, µM (series often up to 46.1 µM), without a hit: top-dose activity change, negative = cytotoxicity, hits mostly cytotoxic
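CellTiter-Glo luminescence gave cytotoxicity after 18 hours at 37 degrees C. The cells were HepG2 CAGA-GFP in 1% FBS DMEM, stimulated with 500 pg/mL TGF-beta after compound addition. %Activity was normalised to no-cell wells (complete cell-killing) and DMSO (no toxicity), and curves were fitted and classified.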
ATXN2 expr inh – reduces ATXN2 reporter expression in HEK-293 cells; HEK-293 ATXN2-luciferase reporter, luminescence, 24 h; Potency, µM (titrated, usually from 57 µM), inactives show at the highest dose activity change, negative = inhibition, usual class: inhibitors; 360,000 tested, 0.72% active; also: % is scaled to controls: 0 for no effect and ±100 for the full control effect; nearly all actives have a fitted effect of over 55% in size
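ATXN2-luciferase reporter cells (luciferase flanked by upstream and downstream ATXN2 gene portions) were treated 24 h at 37 °C with compounds at up to 57 uM. SteadyGlo luminescence gave expression; GF-AFC fluorescence gave viability.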
TGFb SMAD3 inh – inhibitors of TGF-b signaling. HepG2 CAGA-GFP TGF-b/SMAD3 reporter, GFP fluorescence, 18 h; TGF-beta stimulated, 500 pg/mL final. Potency, µM (series often up to 46.1 µM), without a hit: at the top dose activity, negative = inhibition, usual class: inhibitors. 410,000 tested, 1.2% active; also: % is scaled to controls: 0 for no effect and ±100 for the full control effect; nearly all actives have a fitted effect of over 65% in size
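HEPG2 CAGA-GFP cells (1000/well, DMEM with 1% FBS) were pre-incubated 2 h at 37 degrees C, given compound by pin tool, then stimulated with TGF-beta at 500 pg/mL final for 18 h before per-cell GFP fluorescence imaging.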
RORg inh – inhibitors of mouse ROR gamma transcriptional activity. P51450. Drosophila S2 Gal4-RORgamma UAS-luciferase reporter, 20 h. Potency, µM (doses to about 53.6 µM), for inactives: at the highest dose activity change, negative = inhibition, most hits filed as inhibitors. 310,000 tested, 5.4% active. AID 2551; also: % is scaled to controls: 0 for no effect and ±100 for the full control effect; nearly all actives have a fitted effect of over 60% in size
Target sequence (P51450 whole entry, looked up, the tested form may be a part): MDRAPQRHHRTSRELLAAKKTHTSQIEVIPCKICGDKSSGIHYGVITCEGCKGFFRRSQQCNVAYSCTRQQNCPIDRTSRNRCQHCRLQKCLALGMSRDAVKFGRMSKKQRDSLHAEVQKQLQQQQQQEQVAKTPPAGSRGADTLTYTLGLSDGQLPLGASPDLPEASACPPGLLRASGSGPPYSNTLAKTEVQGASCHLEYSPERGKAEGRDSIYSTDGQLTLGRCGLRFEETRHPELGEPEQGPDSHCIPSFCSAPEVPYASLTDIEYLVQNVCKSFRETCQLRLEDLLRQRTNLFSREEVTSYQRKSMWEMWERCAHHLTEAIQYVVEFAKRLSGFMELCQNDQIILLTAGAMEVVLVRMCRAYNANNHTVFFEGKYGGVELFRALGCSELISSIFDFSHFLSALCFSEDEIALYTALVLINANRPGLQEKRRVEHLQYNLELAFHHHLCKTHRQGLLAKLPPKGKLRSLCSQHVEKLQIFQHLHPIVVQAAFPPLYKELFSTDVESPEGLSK
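Schneider cells (Drosophila), stable Gal4 DBD–ROR gamma + UAS-luc; 1 hr cmpd preincubation; Cu2+ induction 700 uM final; 20 hr ambient; luminescence.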
Numbers without * were called inactive; i = inactive; ? = inconclusive; nt = no result given; ! = a repeat was not active; [ ] = remark or other dose. A selection: hits, their analogues and other compounds. The true share with any hit is near 6.1%. Calls follow the shape of the dose curve; as a rule, active = well fitted curve in the direction sought with a large enough effect; inconclusive = small, poorly fitted or top-dose-only effect, or another doubt; inactive = no such curve, though single readings can be large; an effect the other way counts as inactive or inconclusive. Potency is read from the fitted curve at half-maximal effect.

SMILES	VP16 counter	S2 tox	HepG2 viability	ATXN2 expr inh	TGFb SMAD3 inh	RORg inh
CCC(C)NC(=O)c1ccc2c(c1)N(Cc1ccccc1)C(=O)c1ccccc1S2(=O)=O (centres undefined)	nt	nt	0.7%	nt	nt	nt
Cc1[nH]n(-c2ccccc2)c(=O)c1N=Nc1cccc(S(=O)(=O)N2CCOCC2)c1	?	i	4.3%	-25.3%	1.0%	7.94µM*
CC(C)c1ccc(O)c(NC(=O)c2cccnc2)c1	7.3%	i	-4.6%	0.9%	-1.5%	?
CC(C)C[C@H](NC(=O)c1[nH]cnc1C(=O)N[C@H](C)c1ccccc1)C(=O)OCc1ccccc1	5.01µM*	i	-25.9%	-31.2%	-26.2%	6.31µM*
CCC(C)n1c(/C=C/c2ccccc2)nc2ccccc21 (centres undefined)	12.6µM*	i	-12.7%	11.0%	-19.7%	10µM*
C=CCN1C(=O)/C(=C/c2ccc(OC)cc2)S/C1=N/c1nccs1	-24.9%	nt	26.6%	-7.4%	3.8%	5.01µM*
O=C(c1ccccc1)N1N=C(C(F)(F)F)CC1(O)c1ccccc1O (centres undefined)	12.6µM*	?	7.08µM*	nt	8.91µM*	8.91µM*
O=C1C=C(Nc2cccnc2)c2ccccc2C1=O	nt	nt	4.47µM*	?	3.55µM*	nt
CO[C@@H]1COC(=O)CCC[C@@H](C)[C@H](OC)COC(=O)CCC[C@H]1C	-14.6%[10 µM]	nt	nt	nt	nt	-12.4%[10 µM]
CN(C)CCNC(=O)/C(=C/c1ccc(-c2ccc(Cl)cc2)o1)NC(=O)c1ccccc1	?	i	15.8µM*	-18.1%	?	?
COc1ccc(NC(=O)c2ccc(-c3ccc(-c4noc(C)n4)cc3C)cc2)cc1N1CCN(C)CC1	31.6µM*	nt	11.2µM*!	?	17.8µM*	20µM*
Cc1ccccc1-c1cccc(CN2CCc3nnc(C(C)NC(=O)c4cccnc4)n3CC2)c1 (centres undefined)	nt	i	nt	nt	nt	nt
COc1ccc(-n2nc3c(N4CCCC(C(=O)NCCc5ccccc5C)C4)nnc(C)c3c2C)cc1 (centres undefined)	nt	nt	-52.3%	?	?	nt
CCOc1ccc(C(=O)Nc2ccccc2C(=O)O)cc1	?	i	-20.7%	?	-4.0%	6.31µM*
CCc1cc2c(SCC(=O)Nc3ccc(NC(C)=O)cc3)ncnc2s1	nt	i	-25.0%	nt	2.7%	nt
CCN(CC)c1ccc(/C=N/NC(=O)CNC(=O)C2COc3ccccc3O2)c(O)c1 (centres undefined)	2.82µM*	i	-20.7%	?	?	2.82µM*
CCOC(=S)SCC(=O)Nc1nc(C)c(C)s1	?	?	-43.3%	nt	?	12.6µM*
CCOC(=O)C1CCCN(C(=O)Cn2c(=O)cc(C)c3c(C)nn(C)c32)C1 (centres undefined)	nt	i	-12.1%	-19.3%	?	nt
Cn1c2ccccc2c2cc(/C=N/NC(=O)c3cc(O)cc(O)c3)ccc21	-12.7%	i	-21.0%	-12.9%	?	-28.6%
COc1ccc(C2CC(c3ccccc3F)=NN2c2ccc(S(N)(=O)=O)cc2)cc1 (centres undefined)	nt	nt	-20.4%	1.7%	?	nt
Cc1nc2cc(NS(=O)(=O)c3c(C)c(C)cc(C)c3C)ccc2s1	11.2µM*	?	-36.8%	-10.8%	?	?
O=C(CN1CCCCC1)NNc1nc(-c2ccccc2)c2cc(Br)ccc2n1	1.58µM*	i	-1.6%	-6.6%	18.5%	0.501µM*
O=C1CSC(=S)N1N=Cc1ccc2c(c1)OCO2	nt	i	-12.6%	0.3%	-10.0%	nt
Cc1cc(C)n(C(C)CC(=O)Nc2cccc(C(F)(F)F)c2)n1 (centres undefined)	nt	i	-20.6%	-2.1%	-23.2%	nt
CCCCn1c(-c2cccs2)nc2nc3ccccc3nc21	-10.1%	i	0.5%	26.2%	86.7%	19.9%
SMILES	VP16 counter	S2 tox	HepG2 viability	ATXN2 expr inh	TGFb SMAD3 inh	RORg inh
O=c1c2cc(N3CCOCC3)ccc2[nH]c(=S)n1Cc1cccc(Cl)c1	5.62µM*	i	-1.4%	-21.9%	-3.5%	3.55µM*
Cc1cc(=O)oc2cc(OC3C=CC(C#CC(C)(C)C)OC3CO)ccc12 (centres undefined)	-0.6%[10 µM]	nt	nt	nt	nt	3.8%[10 µM]
CCN1CCN(c2cc(C)c3cc(NC(=S)N4CCN(c5ccccc5)CC4)ccc3n2)CC1	-8.7%[10 µM]	?	-22.3%	-13.7%	?	?
COc1ccccc1C(=O)N1CCN(S(=O)(=O)c2ccccc2)CC1	-0.6%	i	-7.9%	7.9%	-7.8%	11.2µM*
Cc1cc(Br)ccc1OCC(=O)NNC(=O)c1cnccn1	?	i	-15.3%	nt	?	8.91µM*
Cc1cccc(-n2nc3c(c2NC(=O)c2ccc(Br)o2)CSC3)c1	16.2%	i	0.4%	-3.4%	0.8%	3.16µM*
CC(/C=N/N1C(=O)CSC1=S)=C\c1ccccc1	4.8%	i	7.0%	-3.8%	-4.6%	11.2µM*
O=C(C1CCCCC1)N1CCC(c2nc3ccccc3[nH]2)CC1	-3.2%	i	-13.8%	-4.6%	7.1%	36.4%
O=[N+]([O-])c1cccc(NC(=S)Nc2nc(-c3ccc(Cl)cc3Cl)cs2)c1	3.16µM*	nt	nt	nt	nt	2µM*
O=C(Cn1cc(SCc2ccccc2Cl)c2ccccc21)N1CCCCCC1	nt	nt	-17.8%	nt	0.0%	nt
CC(=O)N1CCc2c(sc3nc(SCC(C)C)n(-c4ccc(C)c(Cl)c4)c(=O)c23)C1	nt	nt	11.2µM*	?	?	nt
CCc1cc(=O)oc2c3c(c(Cl)cc12)OCN(Cc1cccc(OC)c1)C3	nt	nt	0.6%	5.4%	14.9%	nt
CC(/C=N/n1c(-c2ccco2)n[nH]c1=S)=C\c1ccco1	?	i	7.3%	-7.6%	0.0%	?
Oc1ccc(N=Cc2ccc(OCc3ccccc3)cc2)cc1	?	?	-106.4%	nt	11.2µM*	-38.0%
Cn1sc(NC(=O)c2ccc(Cl)cc2)nc1=O	-8.8%	i	-9.6%	-10.1%	4.0%	-13.4%
CCc1ccc(C(=O)/C=C/Nc2ccc(S(=O)(=O)Nc3onc(C)c3C)cc2)cc1	15.8µM*	i	-37.6%	22.6%	-1.2%	?
CCCn1nnc(NC(=S)NC(=O)/C=C/c2ccco2)n1	-2.0%	i	3.6%	0.8%	-7.4%	-33.2%
N/C(=N\OC(=O)c1ccc(Cl)cc1Cl)c1ccc(Cl)cc1	-10.5%	i	-1.3%	49.0%	19.7%	1.3%
